Screening data: PubChem, National Center for Advancing Translational Sciences (NCATS)
Only some compounds are listed: those with a hit (about 6% of all), similar ones and a draw of the others.
D1 PAM = Potentiators of Human D1 Dopamine Receptor: qHTS; 360,000 compounds, 0.036% hits; HEK293 TREx D1 cells, calcium flux, dopamine EC20 potentiation; potentiation, % at 10 µM; AID 504651, 2011; D(1A) dopamine receptor (Homo sapiens), P21728; in the data active means potentiation above about 30%; further: 0% is about no effect
D1 antagonist = Antagonist of Human D 1 Dopamine Receptor: qHTS; D(1A) dopamine receptor (Homo sapiens), P21728; HEK293 TREx D1 cells, calcium flux, dopamine EC80; stronger effect = lower value; activity change, negative = inhibition, % at 10 µM; 360,000 compounds, 3.2% hits; in the data active means activity change below about -30%; further: on the % scale 0 is the no-effect control and ±100 the full control effect
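Antagonism measured as reduced calcium response to an EC80 dopamine addition following 180 s compound pre-read; cells were inducible HEK293 Trex D1 plated overnight at 30 C, read kinetically at 1 cycle/sec.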
D3 antag = qHTS of D3 Dopamine Receptor Antagonist: qHTS | D(3) dopamine receptor (Homo sapiens), P35462 | D3R cells, DiscoveRx beta-arrestin luminescence, antagonist mode; stronger effect = lower value | max response, negative = inhibition, % | 360,000 compounds, 2.5% hits | AID 652054, 2013; in the data active means max response below about -50%; inconclusive means no clear call, values can overlap the other calls; further: on the % scale 0 is the no-effect control and ±100 the full control effect
Target sequence (P35462 whole entry, looked up): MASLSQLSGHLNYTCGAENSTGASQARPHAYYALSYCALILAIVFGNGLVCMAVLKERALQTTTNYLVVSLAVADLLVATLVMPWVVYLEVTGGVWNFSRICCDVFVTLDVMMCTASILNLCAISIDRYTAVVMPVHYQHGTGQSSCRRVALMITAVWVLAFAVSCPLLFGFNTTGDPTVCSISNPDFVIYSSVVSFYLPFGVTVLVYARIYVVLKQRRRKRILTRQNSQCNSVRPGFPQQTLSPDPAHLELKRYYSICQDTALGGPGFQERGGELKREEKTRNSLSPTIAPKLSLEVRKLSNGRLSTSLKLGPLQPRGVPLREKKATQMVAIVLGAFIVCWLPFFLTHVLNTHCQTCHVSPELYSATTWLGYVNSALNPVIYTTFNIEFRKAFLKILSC
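Cells plated overnight at 1500 cells/well, then exposed to library compounds with dopamine controls for 90 minutes at 37 degrees C. DiscoveRx reagent added for 30–60 minutes at room temperature; luminescence read, quantitative HTS format.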
D1 agonist = Allosteric Agonists of the Human D1 Dopamine Receptor: qHTS; D(1A) dopamine receptor (Homo sapiens), P21728; HEK293 T-REx D1 cells, calcium flux, agonist mode; activation, % at 2 µM; 360,000 compounds, 1% hits; AID 504660, 2011; in the data active means activation above about 30%; further: 0% is about no effect
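Tetracycline-induced HEK293 TREx D1 cells, force-coupled to calcium signalling, were dye-loaded with a no-wash calcium kit. Compound was pin-added after a 10 s baseline. Fluorescence was read kinetically at 1 cycle/s for 180 s, with calcium rises flagged as agonism.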
D3 ag = qHTS of D3 Dopamine Receptor Agonist: qHTS; D3R DiscoveRx beta-arrestin cells, luminescence, 90 min; max activation, %; D(3) dopamine receptor (Homo sapiens), P35462; 410,000 compounds, 0.58% hits; in the data active means max activation above about 30%; further: 0% is about no effect
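Cells at 1500/well, incubated overnight, then treated with pinned compounds (dopamine as control) for 90 min at 37 degrees C. DiscoveRx reagent added for 30 - 60 minutes at room temperature; luminescence read.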
Active calls of the source: *; ? = inconclusive; · = not tested or not shown; ! = repeats disagree.

SMILES	D1 PAM	D1 antagonist	D3 antag	D1 agonist	D3 ag
CCn1nccc1NC(=O)c1csc([C@@H]2O[C@H](CO)[C@H](O)[C@H](O)[C@H]2O)n1	·	·	?	·	37*
COc1ccccc1N/C(N)=N/c1nc(CSc2nc3ccccc3s2)cc(=O)[nH]1	4	-31*	·	5	·
COCC(=O)Nc1ccc2c(c1)[C@@H]1C[C@H](CC(=O)OC)O[C@@H](CO)[C@@H]1O2	·	·	11	·	1
CCCc1c(C(=O)Nc2ccc(F)cc2C)cnn1-c1ccccc1	-11	-24	11	5	-16
CCN(CC)c1ccc(C(=O)NNC(=O)CCl)cc1	-2	-2	-126*	2	-35
COc1ccc(CN2C(=O)C(NC(=O)c3ccc(C)cc3)(C(F)(F)F)N=C2c2ccccc2)cc1 (centres undefined)	-4	-1	·	6	-8
CCCCCCSc1cccc(-c2nc3ccccn3c2NCc2ccccc2)c1	·	·	178	·	96*!
O=C(C(=Cc1ccc(F)cc1)C(=O)c1ccccc1)c1ccccc1	·	·	-62*	·	-8
Cc1cccc(Nc2nc(-c3c(C)nc4ccccn34)cs2)c1	-2	-46*	11	8	15
O=C(CCn1c(=O)c2cccn2c2ccc(F)cc21)NCc1ccccc1F	-6	-69*	·	-1	-28
COc1ccc(OCC(=O)N2CCC(Cc3ccccc3)CC2)cc1	2	-16	10	1	32*
C[C@H]1C[C@H]2[C@@H]3CCC4=CC(=O)C=C[C@]4(C)[C@H]3C(=O)C[C@]2(C)[C@@]1(O)C(=O)CO	·	·	·	·	1
C=C1SC(Nc2c(C)cccc2C)=NC12CCCCC2	-5	-7	-17	8	-6
Cc1ccc2c(CNCc3ccccc3)cc(=O)oc2c1	3	-10	-20	1	-2
Cc1cc(C)n(-c2nc3ccccc3nc2Nc2ccc3[nH]c(=O)[nH]c3c2)n1	12	19	25	4	42*
C#CCOCCOCCOCCNc1nc(N2CCN(C(=O)CCCCCCCCCCNC(=O)[C@H]([C@@H](C)CC)n3cc(CCCCN=C(N)N)nn3)CC2)nc(N2CCN(C(=O)CCCCCCCCCCNC(=O)[C@H](CCCCN)n3cc(C)nn3)CC2)n1	-2	31	?	3	-20
COc1ccc(OCC(O)CN2CCN(c3ncccn3)CC2)cc1 (centres undefined)	5	2	?	2	31*
COC(=O)c1ccccc1NC(=O)c1nc(S(=O)(=O)Cc2cccc(C)c2)ncc1Cl	-2	-14	·	1	8
CCCCCCCCN1C(=O)[C@H](CC(=O)NCCCOC)C[C@@]2(C(=O)OC)CCCCC=C12	·	·	5	·	-7
COc1ccc([C@H]2C[C@H](O)[C@@H](n3cc(-c4ccc(F)cc4)nn3)CN2C(=O)c2cccs2)cc1	·	·	5	·	71*
Cc1ccc2c(c1)C(=O)C(=O)N2Cc1ccc(OC(C)C)cc1	-4	-3	·	1	-27
COc1ccc(-c2cc3ccccc3n2CC(O)CN2CCCCC2)cc1 (centres undefined)	-7	-15	-87*	15	-22
O=C(CCc1nc2ccccc2c(=O)[nH]1)Nc1cccc(S(=O)(=O)N2CCOCC2)c1	1	-9	6	4	-2
CCCCN(C(=O)c1oc2ccc(OCC)cc2c1C)c1c(N)n(CC(C)C)c(=O)[nH]c1=O	-16	-32*	2	0	2
O=C(NCCN1CCN(c2ccccc2Cl)CC1)Nc1ccccc1	-7	-8	?	-1	8
O=C(CC1C(=O)CCCC1=O)c1ccccc1	2	-3	7	7	5
CC(C)CCNC(=O)c1ccc2c(c1)NC(=O)C(CS(=O)(=O)Cc1cccc(Br)c1)N2 (centres undefined)	-10	-42*	·	5	-23
